Source: PubChem BioAssay
Hits are enriched below; roughly 14% of the tested compounds scored in any of these assays.
HCMV inh: qHTS Assay for inhibitors of the human cytomegalovirus (HCMV); activity change, negative = inhibition, % at 57.5 µM; 4.5% of 410,000 active; HFF cells, HCMV-luciferase reporter, 72 h; stronger effect = lower value; in the data active = activity change below about -60%; inconclusive = no clear call, values can overlap the other calls; inactive = above about -39%
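After 16 h attachment at 37C, HFF cells received test compound and HCMV-luciferase (1 PFU/cell); reporter luminescence read 72 h later, data normalized against buffer-only and known inhibitor Salinomycin.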
Pf growth 96h: Primary qHTS for delayed death inhibitors of the malarial parasite plastid, 96 hour incubation. P. falciparum luciferase reporter growth, 96 h. 6.9% of 320,000 active. Potency, µM (titrated, usually from 28.7 µM), most hits filed as inhibitors. AID 504834, 2011
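P. falciparum expressing integrated firefly luciferase grown in erythrocytes (2% hematocrit, 0.05% parasitemia final) with compounds for 96 hours at 37 C, 5% CO2. Growth inhibition read as loss of luminescence after adding luciferase detection reagent.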
HCV inhibitor: qHTS Assay for Inhibitors of Hepatitis C Virus (HCV). Huh7.5.1 HCVcc-Cre infection, luciferase reporter, 44 h. Potency, µM (top dose mostly 41.8 µM), hits mostly inhibitors. 3.4% of 340,000 active
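Reporter virus HCVcc-Cre (~0.5 moi) infects cells exposed to compound; seeding density 1,000 cells/well with 4 h settling beforehand. Luminescence, 15 sec read, taken 44 h post-infection following a 15 min RT substrate incubation.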
Pf growth 48h: Primary qHTS for delayed death inhibitors of the malarial parasite plastid, 48 hour incubation | P. falciparum luciferase growth in erythrocytes, 48 h | Potency, µM (titrated, usually from 28.7 µM), actives largely listed as inhibitors | 5.9% of 310,000 active | AID 504832, 2011
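Luminescence readout; reporter = integrated firefly luciferase in P. falciparum. RBC culture at 2% hematocrit, 0.1% parasitemia final, 37 C/5% CO2; decreased signal taken as growth inhibition.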
MARV entry inh: qHTS for inhibitors of binding or entry into cells for Marburg Virus. Potency, µM (top dose mostly 37.8 µM), hits mostly inhibitors. AID 540276, 2011. 1.8% of 300,000 active. Marburg virus pseudotyped entry inhibition, cell reporter; calls by dose curve; tested in HEK293 cells
Lassa entry inh: qHTS for Inhibitors of binding or entry into cells for Lassa Virus; 1.2% of 300,000 active; Lassa virus pseudotype entry inhibition, cell reporter; Potency, µM (titrated, usually from 37.9 µM), actives largely listed as inhibitors; calls by dose curve; tested in HEK293 cells; note: nearly all actives have a fitted effect of over 50% in size
CLK4 ADP-Glo: Confirmaiton Assay for Inhibitors of CDC-like Kinase 4 (ADP-Glo Assay); shares compounds with Pf growth 48h; recombinant Clk4, RS peptide, ADP-Glo luminescence; Potency, µM (series often up to 80 µM), usual class: inhibitors; 80% of 65 active; AID 1969, 2009
Target sequence (Q9HAZ1 whole entry, looked up): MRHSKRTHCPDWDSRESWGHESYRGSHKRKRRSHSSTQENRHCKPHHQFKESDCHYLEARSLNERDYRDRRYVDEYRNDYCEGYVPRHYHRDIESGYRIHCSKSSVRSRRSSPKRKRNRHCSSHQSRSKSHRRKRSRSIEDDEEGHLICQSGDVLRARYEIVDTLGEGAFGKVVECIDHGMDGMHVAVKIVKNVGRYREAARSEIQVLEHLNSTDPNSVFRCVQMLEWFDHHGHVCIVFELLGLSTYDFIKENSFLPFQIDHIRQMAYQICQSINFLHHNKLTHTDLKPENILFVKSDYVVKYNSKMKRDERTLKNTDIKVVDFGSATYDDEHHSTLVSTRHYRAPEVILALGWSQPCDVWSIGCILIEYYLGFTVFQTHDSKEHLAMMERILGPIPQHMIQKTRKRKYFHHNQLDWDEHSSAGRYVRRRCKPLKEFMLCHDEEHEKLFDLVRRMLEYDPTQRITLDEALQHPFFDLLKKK
CLK4 ADP FP: Confirmation Assay for Inhibitors of CDC-like Kinase 4 (ADP-FP Assay) | shares compounds with Pf growth 48h | recombinant Clk4, ADP Transcreener FP, RS peptide | Potency, µM (doses to about 80 µM), usual class: inhibitors | 70% of 65 active | AID 1983, 2009
Numbers stand for hits; – = inactive; ? = inconclusive; · = no result shown; ! = not active in a repeat. Unless noted, calls come from the whole dose curve; as a rule, active = well fitted curve in the direction sought with a large enough effect; inconclusive = small, poorly fitted or top-dose-only effect, or another doubt; inactive = no such curve, though single readings can be large; an effect the other way counts as inactive or inconclusive.

SMILES | HCMV inh | Pf growth 96h | HCV inhibitor | Pf growth 48h | MARV entry inh | Lassa entry inh | CLK4 ADP-Glo | CLK4 ADP FP
Cc1cccc(-c2ccc3ncnc(NCc4cccs4)c3c2)c1 | -76.3 | 3.29µM | · | 3.7µM! | · | · | 7.94µM | 15.8µM
FC(F)(F)c1ccccc1Cc1c(C2CCCCC2)nc2ccc(Br)cn12 | – | · | · | · | · | · | · | ·
COc1cccc(-c2ccc3ncnc(NCc4cc(C)cs4)c3c2)c1 | – | 4.15µM | · | 6.57µM | · | · | 0.891µM | 1.26µM
c1cncc(CNc2ncnc3ccc(-c4ccoc4)cc23)c1 | -82.5 | ? | · | ? | · | · | 0.562µM | 1µM
O=C1CCCCC1CCc1ccncc1 (stereo not given) | – | · | – | · | – | – | · | ·
CC(=O)N1CCN(C(=O)c2ccc(S(=O)(=O)Nc3ccccc3F)cc2)CC1 | – | – | – | – | · | · | · | ·
Clc1cccc(C[n+]2cc(-c3ccccc3)n3c2CCC3)c1 | -70 | 0.19µM | – | 2.1µM | ? | – | · | ·
Cn1cc(CN2CCCC(C(=O)Nc3cccc(-n4cccn4)c3)C2)cn1 (stereo not given) | – | ? | – | – | – | – | · | ·
COc1ccc(CCNC(=O)c2cc(-c3ccc(C)c(C)c3O)n[nH]2)cc1OC | – | 15µM | ? | · | ? | ? | · | ·
O=C1c2cccc3c(N4CCCCC4)ccc(c23)C(=O)N1c1ccccn1 | – | – | – | – | – | – | · | ·
O=C1COc2ccc(-c3cc(-c4ccccc4)c4c(n3)-c3ccccc3OC4)cc2N1 | – | · | · | · | – | ? | · | ·
CCc1nc2nc(C)cc(Nc3cc(Cl)ccc3C)n2n1 | – | · | · | · | – | – | · | ·
Clc1cccc(-c2ccc3ncnc(NCc4cccs4)c3c2)c1 | – | 3.29µM | · | 11.7µM | · | · | 3.98µM | 7.94µM
CC(C)(C)OC(=O)NC(CO)c1cn([C@@H](Cc2cc3ccccc3[nH]2)C(=O)N2CCN(C(=O)OC(C)(C)C)CC2)nn1 (stereo not given in full) | – | ? | – | ? | · | · | · | ·
Cc1cccc(CNc2ncnc3ccc(-c4ccc5c(ccn5C)c4)cc23)c1 | · | 1.85µM | · | 3.29µM | · | · | ? | ?
Cc1csc(CNc2ncnc3ccc(-c4ccoc4)cc23)c1 | -85.9 | ? | · | 13.1µM! | · | · | 0.562µM | 0.562µM
COC(=O)c1ccc(C(=O)OC)c(NC(=O)c2cc3nc(-c4ccc(C)cc4)cc(C(F)(F)F)n3n2)c1 | – | · | · | · | ? | – | · | ·
Fc1cccc(CNc2ncnc3ccc(-c4ccoc4)cc23)c1 | · | ? | · | ? | · | · | 3.55µM | 3.55µM
Fc1cccc(CNc2ncnc3ccc(-c4cccc(Cl)c4)cc23)c1 | · | 2.94µM | · | 6.57µM | · | · | 7.08µM | 12.6µM
O=C(Nc1ccc(CN2CCOCC2)cc1)c1cc2ccccc2oc1=O | · | · | · | · | – | · | · | ·
Cc1cccc(CNc2ncnc3ccc(-c4ccc5c(c4)OCCO5)cc23)c1 | -89.2 | 3.29µM | · | 4.65µM | · | · | 0.562µM | 0.708µM
Cc1ccc(S(=O)(=O)Nc2nc3ccc(N)cc3s2)cc1 | – | – | – | – | – | – | · | ·
CCCCN(C(=O)CCC(=O)O)[C@H]1CC(=O)N(c2ccc(OCCC)cc2)C1=O | · | · | · | · | – | · | · | ·
Cc1cccc(CNc2ncnc3ccc(-c4cccnc4)cc23)c1 | – | 6.57µM | · | 11.7µM | · | · | 2.82µM | 5.01µM
N#CC1(C(N)=O)OC12CCS(=O)(=O)c1ccccc12 (stereo not given) | – | · | – | · | – | – | · | ·
SMILES | HCMV inh | Pf growth 96h | HCV inhibitor | Pf growth 48h | MARV entry inh | Lassa entry inh | CLK4 ADP-Glo | CLK4 ADP FP
COC(=O)CC1=CO[C@@H](O)[C@@H]2C(CO)=CC[C@@H]12 | · | · | · | · | – | · | · | ·
Cc1cccc(CNc2ncnc3ccc(-c4cccc(C)c4)cc23)c1 | · | 3.7µM | · | 13.1µM | · | · | 14.1µM | ?
O=C(CSc1nccn1-c1ccc(F)cc1)Nc1ccc2c(c1)OCO2 | ? | ? | – | – | – | – | · | ·
C[C@@H]1ON(C)[C@H]2C[C@H]3c4[nH]c5ccc(-c6ccc7c(c6)OCO7)cc5c4CCN3C(=O)[C@@H]12 | – | · | · | · | · | · | · | ·
Cc1cccc(-c2ccc3ncnc(NCc4cccnc4)c3c2)c1 | – | ? | · | 9.28µM | · | · | 6.31µM | 10µM
Cc1csc(CNc2ncnc3ccc(-c4cccnc4)cc23)c1 | – | 10.4µM | · | ? | · | · | 4.47µM | 11.2µM
Cc1ccc2c(=O)c(C(=O)c3ccc(F)cc3)cn(CC(=O)NCc3ccco3)c2n1 | – | ? | – | – | – | – | · | ·
Cc1cccc(CNc2ncnc3ccc(-c4ccoc4)cc23)c1 | – | 8.28µM | · | 14.7µM | · | · | 0.251µM | 0.282µM
